Activity calls are given as the source filed them. The calls were made as follows: active = hit-call score of the fitted dose curve at least 0.9, where 1 is the maximum; inactive = score below 0.9.
How the values were obtained:
Settings in all cases: mRNA level, 48 h; actives raise or lower the signal
CYP4A11 (gene 1579) = experiment: LTEA_HepaRG_CYP4A11: Life Technologies and Expression Analysis (LTEA) Assay for CYP4A11 using HepaRG (AID 2283486)
Procedure, shortened: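 Differentiated HepaRG cells, 48 h after plating, exposed in duplicate for 48 h to 8 half-log concentrations up to 100 uM in 0.5% DMSO in serum-free induction medium. CYP4A11 mRNA measured by TaqMan qRT-PCR, normalized to ACTB, GAPDH and POLR2A.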

[1] = read-out: Cytochrome P450 3A4 (Homo sapiens) (UniProt P08684); experiment: LTEA_HepaRG_CYP3A4: Life Technologies and Expression Analysis (LTEA) Assay for CYP3A4 using HepaRG (AID 2283487)
Procedure, shortened: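 Differentiated HepaRG cells, plated 48 h, then dosed 48 h in serum-free induction medium with 0.5% DMSO, 8 half-log concentrations up to 100 uM, duplicate. CYP3A4 mRNA by qRT-PCR, normalized to ACTB/GAPDH/POLR2A; bidirectional fit versus DMSO.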

[2] = read-out: DNA damage-inducible transcript 3 (DDIT3), DDIT3 (gene 1649); experiment: LTEA_HepaRG_DDIT3: Life Technologies and Expression Analysis (LTEA) Assay for DNA damage-inducible transcript 3 (DDIT3) using HepaRG (AID 2283488)
Procedure, shortened: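 DDIT3 transcript was quantified by qRT-PCR with ACTB/GAPDH/POLR2A normalization after 48 h chemical treatment of differentiated HepaRG cells in 0.5% DMSO. Dosing was eight-point, half-log, top 100 uM, duplicate wells. Curves fitted bidirectionally versus DMSO.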

[3] = read-out: Pro-epidermal growth factor (Homo sapiens) (UniProt P01133); experiment: LTEA_HepaRG_EGF: Life Technologies and Expression Analysis (LTEA) Assay for Epidermal growth factor (EGF) using HepaRG (AID 2283489)
Procedure, shortened: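 HepaRG cells (~100,000/well, 48 h pre-culture) exposed in duplicate for 48 h in serum-free induction medium to 8 half-log concentrations up to 100 uM in 0.5% DMSO. EGF mRNA by qRT-PCR, normalized to ACTB/GAPDH/POLR2A; bidirectional fit versus DMSO.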

[4] = read-out: Early growth response protein 1 (EGR1) transcription factor, EGR1 (gene 1958); experiment: LTEA_HepaRG_EGR1: Life Technologies and Expression Analysis (LTEA) Assay for Early growth response protein 1 (EGR1) transcription factor using HepaRG (AID 2283490)
Procedure, shortened: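 EGR1 expression change in human HepaRG after 48 h chemical exposure, assessed by housekeeping-normalized qRT-PCR; concentration-response up to 100 uM, fitted in both directions against DMSO controls.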

[5] = read-out: Ezrin (EZR), EZR (gene 7430); experiment: LTEA_HepaRG_EZR: Life Technologies and Expression Analysis (LTEA) Assay for Ezrin (EZR) using HepaRG (AID 2283491)
Procedure, shortened: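 EZR transcript levels came from Fluidigm qRT-PCR and were normalized to three housekeeping genes after 48 h chemical exposure of HepaRG cells. Dosing used an 8-point half-log series with a 100 uM top concentration in 0.5% DMSO, tested in duplicate; both directions were fitted versus vehicle.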

CYP3A5 (gene 1577) = experiment: LTEA_HepaRG_CYP3A5: Life Technologies and Expression Analysis (LTEA) Assay for CYP3A5 using HepaRG (AID 2283493)
Procedure, shortened: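 mRNA levels were quantified by qRT-PCR on Fluidigm arrays and normalized to three housekeeping genes. Differentiated HepaRG cells received 48 h exposure (top 100 uM, half-log steps, 0.5% DMSO vehicle, duplicate); bidirectional fitting versus DMSO.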

[6] = read-out: Fatty Acid-Binding Protein 1 (FABP1), FABP1 (gene 2168); experiment: LTEA_HepaRG_FABP1: Life Technologies and Expression Analysis (LTEA) Assay for Fatty Acid-Binding Protein 1 (FABP1) using HepaRG (AID 2283494)
Procedure, shortened: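 Values reflect bidirectional concentration-response fitting of FABP1 mRNA change against 0.5% DMSO controls. Human HepaRG cultures received eight half-log doses (top 100 uM) for 48 h; expression quantified by TaqMan qRT-PCR with housekeeping-gene normalization.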

[7] = read-out: Cytochrome P450 4A22 (Homo sapiens) (UniProt Q5TCH4); experiment: LTEA_HepaRG_CYP4A22: Life Technologies and Expression Analysis (LTEA) Assay for Cytochrome P450 4A22 (CYP4A22) using HepaRG (AID 2283495)
Procedure, shortened: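 Differentiated HepaRG cells in serum-free induction medium exposed 48 h in duplicate to eight half-log concentrations up to 100 uM in 0.5% DMSO. CYP4A22 mRNA quantified by TaqMan qRT-PCR, normalized to ACTB, GAPDH and POLR2A; bidirectional fit versus DMSO.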

[8] = read-out: Cytochrome P450 7A1 (Homo sapiens) (UniProt P22680); experiment: LTEA_HepaRG_CYP7A1: Life Technologies and Expression Analysis (LTEA) Assay for Cytochrome P450 7A1 (CYP7A1) using HepaRG (AID 2283496)
Procedure, shortened: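 HepaRG, 48 h exposure, 8-pt half-log series from 100 uM, 0.5% DMSO vehicle, duplicates. Readout: TaqMan qRT-PCR mRNA vs three housekeeping genes; bidirectional curve fit against DMSO baseline.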

[9] = read-out: Glutathione S-Transferase (GSTA2), GSTA2 (gene 2939); experiment: LTEA_HepaRG_GSTA2: Life Technologies and Expression Analysis (LTEA) Assay for Glutathione S-Transferase (GSTA2) using HepaRG (AID 2283497)
Procedure, shortened: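 Oxidative-stress marker GSTA2 is quantified by TaqMan qRT-PCR in HepaRG cultures treated 48 h across an eight-point range to 100 uM. Expression is normalized to endogenous controls and compared with 0.5% DMSO vehicle.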

[10] = read-out: Glutamate-cysteine ligase catalytic (GCLC), GCLC (gene 2729); experiment: LTEA_HepaRG_GCLC: Life Technologies and Expression Analysis (LTEA) Assay for Glutamate-cysteine ligase catalytic (GCLC) using HepaRG (AID 2283498)
Procedure, shortened: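 Oxidative-stress marker GCLC is measured as mRNA change in human HepaRG liver cells after 48 h chemical treatment in 0.5% DMSO, eight concentrations from 100 uM. Activity is fitted bidirectionally against vehicle.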

[11] = read-out: growth arrest and DNA damage 45 (GADD45G), GADD45G (gene 10912); experiment: LTEA_HepaRG_GADD45G: Life Technologies and Expression Analysis (LTEA) Assay for growth arrest and DNA damage 45 (GADD45G) using HepaRG (AID 2283499)
Procedure, shortened: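 Differentiated human HepaRG cells, 48 h post-plating, exposed 48 h in serum-free induction medium to 8 half-log concentrations (top 100 uM, 0.5% DMSO) in duplicate. GADD45G mRNA measured by Fluidigm TaqMan qRT-PCR, normalized to ACTB, GAPDH, POLR2A; bidirectional fit versus DMSO.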

[12] = read-out: Glutathione S-transferase M3 (GSTM3), GSTM3 (gene 2947); experiment: LTEA_HepaRG_GSTM3: Life Technologies and Expression Analysis (LTEA) Assay for Glutathione S-transferase M3 (GSTM3) using HepaRG (AID 2283501)
Procedure, shortened: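 Differentiated human HepaRG cells were exposed in duplicate for 48 h in serum-free induction medium, 8 points from 100 uM top in half-log steps, 0.5% DMSO. GSTM3 mRNA was measured by TaqMan qRT-PCR, normalized to ACTB, GAPDH and POLR2A; bidirectional fit versus DMSO.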

[13] = read-out: Heat shock 70 kDa protein 1 (HSPA1A), gene 3303; experiment: LTEA_HepaRG_HSPA1A: Life Technologies and Expression Analysis (LTEA) Assay for Heat shock 70 kDa protein 1 (HSPA1A) using HepaRG (AID 2283502)
Procedure, shortened: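 HSPA1A expression measured by qRT-PCR with ACTB/GAPDH/POLR2A normalization; curves fitted in both directions relative to DMSO vehicle. Exposure: 48 h in HepaRG cells, duplicate 8-point half-log series from 100 uM, 0.5% DMSO, serum-free induction medium.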

[14] = read-out: Hypoxia-inducible factor 1-alpha (Homo sapiens) (UniProt Q16665); experiment: LTEA_HepaRG_HIF1A: Life Technologies and Expression Analysis (LTEA) Assay for Hypoxia-inducible factor 1 (HIF1A) Trancription factor using HepaRG (AID 2283503)
Procedure, shortened: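 HIF1A transcript level read by qRT-PCR (ACTB, GAPDH, POLR2A normalization) after 48 h chemical exposure of HepaRG cultures. Eight half-log concentrations, top 100 uM, 0.5% DMSO vehicle, duplicates; bidirectional curve fit against DMSO baseline.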

[15] = read-out: 3-Hydroxy-3-Methylglutaryl-CoA Synthase 2 (HMGCS2), HMGCS2 (gene 3158); experiment: LTEA_HepaRG_HMGCS2: Life Technologies and Expression Analysis (LTEA) Assay for 3-Hydroxy-3-Methylglutaryl-CoA Synthase 2 (HMGCS2) using HepaRG (AID 2283504)
Procedure, shortened: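 Human HepaRG cells in serum-free induction medium were exposed in duplicate for 48 h to 8-point half-log series from 100 uM top in 0.5% DMSO. HMGCS2 mRNA measured by TaqMan qRT-PCR, normalised to ACTB, GAPDH, POLR2A; bidirectional fit versus DMSO.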

HGF (gene 3082) = experiment: LTEA_HepaRG_HGF: Life Technologies and Expression Analysis (LTEA) Assay for Hepatocyte Growth Facto (HGF) using HepaRG (AID 2283505)
Procedure, shortened: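 Differentiated HepaRG cells in serum-free induction medium exposed 48 h in duplicate, 8 half-log concentrations from 100 uM in 0.5% DMSO. HGF mRNA by qRT-PCR, normalised to ACTB, GAPDH, POLR2A; bidirectional fitting.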

[16] = read-out: Cytochrome P450 3A7 (Homo sapiens) (UniProt P24462); experiment: LTEA_HepaRG_CYP3A7: Life Technologies and Expression Analysis (LTEA) Assay for CYP3A7 using HepaRG (AID 2283492)
Procedure, shortened: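 Differentiated HepaRG cells in serum-free induction medium exposed 48 h in duplicate to 8-point half-log series from 100 uM top in 0.5% DMSO. CYP3A7 mRNA by qRT-PCR, normalized to ACTB/GAPDH/POLR2A, bidirectional fit versus DMSO.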

Measured: AC50

Sequence of Hypoxia-inducible factor 1-alpha (Homo sapiens) (Q16665 whole entry, looked up): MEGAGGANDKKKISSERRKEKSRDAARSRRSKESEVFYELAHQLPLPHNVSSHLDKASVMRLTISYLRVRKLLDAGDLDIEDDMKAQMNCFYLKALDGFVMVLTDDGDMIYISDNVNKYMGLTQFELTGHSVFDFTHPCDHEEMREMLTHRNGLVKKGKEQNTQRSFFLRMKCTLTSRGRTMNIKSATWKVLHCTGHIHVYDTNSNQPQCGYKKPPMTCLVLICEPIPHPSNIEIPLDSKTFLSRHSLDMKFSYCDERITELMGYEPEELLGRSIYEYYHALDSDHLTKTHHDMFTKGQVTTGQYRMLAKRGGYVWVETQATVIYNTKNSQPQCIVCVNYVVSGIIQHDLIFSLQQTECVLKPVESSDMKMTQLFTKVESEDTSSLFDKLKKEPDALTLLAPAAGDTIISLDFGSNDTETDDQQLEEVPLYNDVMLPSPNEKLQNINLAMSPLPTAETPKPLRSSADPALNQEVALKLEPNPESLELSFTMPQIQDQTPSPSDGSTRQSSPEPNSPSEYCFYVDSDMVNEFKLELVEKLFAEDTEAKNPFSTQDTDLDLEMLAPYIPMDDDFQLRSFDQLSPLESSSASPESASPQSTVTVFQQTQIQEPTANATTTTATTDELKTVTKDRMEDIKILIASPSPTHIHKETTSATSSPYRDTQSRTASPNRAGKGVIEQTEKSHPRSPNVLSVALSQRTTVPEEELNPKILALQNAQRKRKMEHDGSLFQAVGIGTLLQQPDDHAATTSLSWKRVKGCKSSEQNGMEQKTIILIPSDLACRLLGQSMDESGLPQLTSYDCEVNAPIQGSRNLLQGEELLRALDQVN
Sequence of Cytochrome P450 3A4 (Homo sapiens) (P08684 whole entry, looked up): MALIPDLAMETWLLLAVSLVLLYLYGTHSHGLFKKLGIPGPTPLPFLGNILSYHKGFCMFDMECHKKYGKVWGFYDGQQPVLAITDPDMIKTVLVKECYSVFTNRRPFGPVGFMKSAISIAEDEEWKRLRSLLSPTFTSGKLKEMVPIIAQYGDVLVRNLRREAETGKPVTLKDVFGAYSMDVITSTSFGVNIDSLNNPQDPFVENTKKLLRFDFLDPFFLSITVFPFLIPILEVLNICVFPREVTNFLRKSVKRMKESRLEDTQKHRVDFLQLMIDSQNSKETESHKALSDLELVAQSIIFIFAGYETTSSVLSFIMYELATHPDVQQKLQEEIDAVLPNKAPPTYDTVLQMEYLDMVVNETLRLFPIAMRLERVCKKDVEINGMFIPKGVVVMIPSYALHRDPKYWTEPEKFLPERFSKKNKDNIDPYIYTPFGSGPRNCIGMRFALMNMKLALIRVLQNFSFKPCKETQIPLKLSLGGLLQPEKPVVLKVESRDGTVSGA
Sequence of Cytochrome P450 3A7 (Homo sapiens) (P24462 whole entry, looked up): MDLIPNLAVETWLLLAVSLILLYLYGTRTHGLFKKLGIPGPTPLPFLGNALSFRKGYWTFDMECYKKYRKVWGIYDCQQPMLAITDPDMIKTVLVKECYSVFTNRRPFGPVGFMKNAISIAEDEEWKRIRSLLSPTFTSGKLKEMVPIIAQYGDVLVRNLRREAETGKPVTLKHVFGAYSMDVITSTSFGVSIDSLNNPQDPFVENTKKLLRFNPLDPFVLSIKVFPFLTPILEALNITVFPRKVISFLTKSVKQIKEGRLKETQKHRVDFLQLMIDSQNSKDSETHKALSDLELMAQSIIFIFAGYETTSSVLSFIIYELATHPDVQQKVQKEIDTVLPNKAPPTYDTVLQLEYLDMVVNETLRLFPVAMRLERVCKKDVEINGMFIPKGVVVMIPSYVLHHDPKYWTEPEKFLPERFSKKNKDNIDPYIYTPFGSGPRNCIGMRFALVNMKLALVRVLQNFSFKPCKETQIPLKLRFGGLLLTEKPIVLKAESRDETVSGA

CC(C)C(=O)OCC(C)(C)C(OC(=O)C(C)C)C(C)C (centres undefined)
not listed: [16]
inactive: all other assays above

CCC(C)c1cc([N+](=O)[O-])cc([N+](=O)[O-])c1O (centres undefined)
active: CYP4A11 (gene 1579) 2780 nM | [1] 2370 nM | [2] 5950 nM | [3] 1970 nM | [4] 17100 nM | [5] 3740 nM | CYP3A5 (gene 1577) 15500 nM | [6] 1270 nM | [7] 2350 nM | [8] 2670 nM | [9] 2720 nM | [10] 1290 nM | [11] 4960 nM | [12] 4160 nM | [13] 2490 nM | [14] 18500 nM | [15] 2930 nM | HGF (gene 3082) 2870 nM

Oc1ccc(Cl)cc1Cl
not listed: CYP4A11 (gene 1579)
inactive: all other assays above
